Values joined by “and” are separate entries in the source; they are usually repeats but may differ in a detail not shown here. Identical values can stand only once. Among all 300,000 compounds or so, about 480 (0.16%) were called active.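 Rule for the calls: active = inhibition over 29.93%, a cutoff 3 SD above the screen mean, later confirmed by dose response; inconclusive = inhibition over 29.93% but no dose response follow-up; inactive = inhibition at most 29.93% or unconfirmed.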 A selection follows. Measured potencies and affinities stand elsewhere.

This assay in a line: inhibitors of PhoP regulon expression, primary screen, Salmonella Typhimurium, GFP reporter (AID 1863).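 Note: 0% = low Mg2+ inducing control and 100% = high Mg2+ repressing control.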 The following applies: S. Typhimurium PhoP-regulated promoter GFP reporter, 4 h; at 50 µM; hits give high values.
As usually defined, the inhibition is the change of the read-out against control, counted positive when it falls. Take `Cn1c(SCC2CCCCC2)nnc1-c1ccncc1`: the inhibition is 7.51% (inactive). Consider `CC(NC(=O)c1cc2cc(F)ccc2[nH]1)c1ccccc1` (configuration not stated), for which the inhibition was 5.36% (inactive).

With `COc1ccc(Cl)cc1NC(=O)C/C(C)=N/NC(=O)COc1ccc(C)cc1`, the inhibition was 4.2% (inactive). As for `Cc1ccc(C(=O)OC(C)C(=O)NC2CCCCC2C)cc1S(=O)(=O)N1CCOCC1` (configuration not stated), the inhibition is -5.67% (inactive). As for `CCCCC(=O)N1CCN(c2nc3ccc(OCC)cc3s2)CC1`, the figure is 10.3% (inactive); as for `CN1CCc2c(sc(NC(=O)C3CCCN3S(=O)(=O)c3ccc(Cl)s3)c2C(N)=O)C1` (configuration not stated), -7.52% (inactive). `CCOc1ccc(N(CC(=O)NCCc2ccccc2)C(=O)c2csnn2)cc1`: the inhibition is 2.07% (inactive). In the case of `Cc1ccc(-n2nc3ccc(N)cc3n2)cc1Cl`, the inhibition was 0.05% (inactive). Turning to `O=C(O)COCC(=O)NCc1nc(-c2ccc(C(F)(F)F)cc2)no1`, the inhibition is -3.89% (inactive). For the molecule `CC1c2ccsc2CCN1S(=O)(=O)c1ccccc1` (configuration not stated), the inhibition was 5.29% (inactive). Consider `COc1cc2c(cc1OC)C(COc1ccc([N+](=O)[O-])cc1)NCC2` (configuration not stated), for which the inhibition is 5.02% (inactive). For the molecule `CC1CCN(c2c(NCC3CCC(C(=O)NCc4ccccc4)CC3)c(=O)c2=O)CC1` (configuration not stated), the inhibition was -6.12% (inactive). Take `CC1CCCN(C(=S)NCc2ccccc2)C1` (configuration not stated): the inhibition is 4.83% (inactive). As for `Cc1ccc(CCNS(=O)(=O)c2cc(Br)cnc2N)cc1`, the inhibition was 1.18% (inactive).

On to `CC1CCCCC1NC(=O)C1CCN(C(=O)c2sccc2-n2cccc2)CC1` (configuration not stated), for which the inhibition was 6.9% (inactive). As for `COC(=O)COC(=O)c1ccc(O)cc1`, the figure is -6.41% (inactive).

Turning to `Cc1ccc(-c2nc(CS(=O)(=O)CC(=O)N3CCc4ccccc4C3)c(C)o2)cc1`, the inhibition is 8.69% (inactive). For the molecule `CC1CCC(C(C)C)C(OC(=O)Cn2c(-c3ccc(Br)cc3)[n+](C)c3ccccc32)C1` (configuration not stated), the inhibition is 10% (inactive) and 1.48% (inactive). Turning to `COc1ccc(-c2n(CC(=O)OC3CC(C)CCC3C(C)C)c3ccccc3[n+]2C)cc1` (configuration not stated), the inhibition is -3.97% (inactive). Take `CC1CCC(C(C)C)C(OC(=O)Cn2c(-c3ccc(F)cc3)[n+](C)c3ccccc32)C1` (configuration not stated): the inhibition is 4.57% (inactive). In the case of `Cc1cccc(OCc2n(CC(=O)OC3CC(C)CCC3C(C)C)c3ccccc3[n+]2C)c1` (configuration not stated), the inhibition is 15.1% (inactive). For the molecule `Cc1ccccc1OCc1n(CC(=O)OC2CC(C)CCC2C(C)C)c2ccccc2[n+]1C` (configuration not stated), the inhibition was 6.3% (inactive). As for `CC1CCC(C(C)C)C(OC(=O)Cn2c(-c3ccccc3)[n+](C)c3ccccc32)C1` (configuration not stated), the inhibition is -8.38% (inactive) and 13.1% (inactive). For `COc1cccc(N2CCN(C(=O)CN(C)S(=O)(=O)c3ccc4c(c3)c(=O)n(C)c(=O)n4C)CC2)c1`, the inhibition is 3.8% (inactive). `CCN(CC)c1ccc(NC(=O)CCNC(=O)c2ccco2)cc1`: the inhibition is 17.8% (inactive). For the molecule `COc1ccc(CNC(=O)COC(=O)CCOc2ccc(C)cc2)cc1OC`, the inhibition is -1.68% (inactive). With `CN(Cc1cn(C)c2ccccc12)C(=S)Nc1cc(F)cc(F)c1` the figure was -1.37% (inactive). Regarding `COc1ccc(CCN2CC(C(=O)NCCc3ccccc3)CC2=O)cc1OC` (configuration not stated), the inhibition is 6.87% (inactive).

As to `CCN1CCN(C(=O)c2cnn3c(C(F)F)cc(-c4ccc(C)cc4)nc23)CC1`, the inhibition is 7.14% (inactive).

As for `COc1ccc(S(=O)(=O)N2CC(C)N(C(=O)N(C)C)C2C)cc1` (configuration not stated), the inhibition is -6.03% (inactive).

Take `COc1ccc(-n2cnnc2SCC(=O)Nc2ccccc2F)cc1`: the inhibition was -6.73% (inactive).

Turning to `CCOc1ccccc1NC(=O)CSc1nnc(CNC(=O)c2c(F)cccc2Cl)o1`, the inhibition was 1.66% (inactive). Turning to `COc1ccc(NC(=O)COc2ccc(/C=N/n3c(C)nnc3C)cc2OC)cc1`, the inhibition is -10.3% (inactive). Take `COC(=O)Nc1ccc(S(=O)(=O)N2CCCCCC2)cc1`: the inhibition is -7.01% (inactive). For the molecule `Cc1ccc(C)c(N(CC(=O)NC(C)C)C(=O)CCC(=O)Nc2ccccn2)c1`, the inhibition is -3.9% (inactive). With `CO/N=C(\C(=O)N[C@@H]1C(=O)N2C(C(=O)O)=C(COC(N)=O)CS[C@H]12)c1ccco1`, the inhibition is 4.28% (inactive).

For `COCC1=C(C(=O)OC(C)OC(=O)OC(C)C)N2C(=O)[C@@H](NC(=O)/C(=N\OC)c3csc(N)n3)[C@H]2SC1` (some centres not stated), the inhibition was -12.3% (inactive).

Take `O=S(=O)(N/N=C/c1ccc(N2CCOCC2)cc1)c1ccc(Br)cc1`: the inhibition was -5.5% (inactive). For `Cc1nn2c(-c3ccccc3)ccnc2c1Br`, the inhibition was 0.66% (inactive). Turning to `Cc1ccc(S(=O)(=O)/N=C2/C=C(C3C(=O)CC(C)(C)CC3=O)C(=O)c3ccccc32)cc1`, the inhibition is 8.77% (inactive). Consider `Cc1ccc(S(=O)(=O)/N=C2/C=C(Sc3ncn[nH]3)C(=O)c3ccccc32)c(C)c1`, for which the inhibition is 192% (inactive). On to `CCc1ccc(S(=O)(=O)/N=C2\C=CC(=O)c3ccccc32)cc1`, for which the inhibition is 3.04% (inactive). `CCc1ccc(S(=O)(=O)/N=C2\C=C(Nc3ccc(O)cc3)C(=O)c3ccccc32)cc1`: the inhibition is 15.4% (inactive). Consider `CCOC(=O)c1cn(Cc2ccccc2)c(C(=O)OC(C)(C)C)c1O`, for which the inhibition is 2.15% (inactive). As for `CN(CC(=O)Nc1ccccc1Br)C(=O)c1ccc(COc2ccccc2)cc1`, the inhibition was 1.64% (inactive). As for `O=C(O)c1cc2ccc3cccc4ccc(c1)c2c34`, the figure is 7.13% (inactive); as for `Oc1cccc2cc3cccc(O)c3c(O)c12`, 5.42% (inactive); as for `CC(=O)NC12CC3CC(C1)CC(C(=O)Nc1nccs1)(C3)C2`, -6.86% (inactive). `O=C(COc1ccc(Cl)cc1)Nc1ccc(C(=O)O)cc1NC(=O)COc1ccc(Cl)cc1`: the inhibition is -0.41% (inactive). Take `COc1cc(/C=C/C(=O)N(C)c2ccccc2C(=O)O)cc(OC)c1OC`: the inhibition was -9.48% (inactive). For the molecule `CC(C)(C)c1cc(NCCCn2ccnc2)n2ncc(-c3ccccc3)c2n1`, the inhibition is -5.57% (inactive). As for `CC(C)Nc1cc(C(C)(C)C)nc2c(-c3ccccc3)cnn12`, the figure is 1.4% (inactive); as for `C[C@@H]1CN(Cc2nc(-c3cccs3)no2)C[C@H](C)O1`, 17.7% (inactive).

`COc1ccc(CC2NCCC3(O)CCCCC23)cc1` (configuration not stated): the inhibition was -4.79% (inactive). As for `CCOc1ccc(C(=O)Nc2ccc(C(=O)N3CCOCC3)cc2)c(OCC)c1`, the figure is 2.54% (inactive). As for `CCCCC(CC)CNC(=O)C1CC=CCC1C(=O)O` (configuration not stated), the figure is -4.78% (inactive). As to `Cc1cc2oc(C(=O)Nc3ccc(S(N)(=O)=O)cc3)c(C)c2cc1Cl`, the inhibition is 0.34% (inactive).

These data come from PubChem BioAssay AID1863 (Southern Research Specialized Biocontainment Screening …, 2009).
